According to PubChem BioAssay AID1159580 (chemical genetic matrix, 2015):
“And” between values parts separate entries of the source, which are not always exact repeats. Equal entries are not always repeated. The whole screen tested about 5,500 compounds, of which about 2,000 (36%) were called active. Inconclusive results (about 18%) are left out. No stated cut-off is given here; in the data, active means normalized growth mostly below about 0.91 (no sharp cut-off); inconclusive means no clear call, values can overlap the other calls; inactive means mostly above about 0.92. The list shows a part of the results.

Experiment: chemical genetic growth profiling, strain panel (AID 1159580);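 further: tested at 20 µM; growth read once vehicle control cultures reached saturation at 30 °C; 1 = growth at the plate median or of vehicle wells; lower values mean less growth of the strain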
Conditions: growth OD

Measured: normalized growth

NCC(CC(=O)O)c1ccc(Cl)cc1 (stereo not drawn)
inactive: S. cerevisiae deletion strains, locus YJR075W, strain HOC1, hits give low values 0.991 | S. cerevisiae deletion strains, locus YKL009W, strain mrt4, hits give low values 0.968 | S. cerevisiae deletion strains, locus YKL068W, hits give low values 1.01 | S. cerevisiae deletion strains, locus YKL085W, strain MDH1 (second series), hits give low values 0.991 | S. cerevisiae deletion strains, locus YKL085W, strain MDH1, hits give low values 0.991 | S. cerevisiae deletion strains, locus YKL160W, strain elf1, hits give low values 1.01 | S. cerevisiae deletion strains, locus YKR001C, strain vps1, hits give low values 0.974 | S. cerevisiae deletion strains, locus YKR026C, strain gcn3, hits give low values 0.995 | S. cerevisiae deletion strains, locus YKR091W, strain srl3, hits give low values 1 | S. cerevisiae deletion strains, locus YLL001W, strain dnm1, hits give low values 1.03 | S. cerevisiae deletion strains, locus YLL026W, hits give low values 1.01 | S. cerevisiae deletion strains, locus YLL041C, strain sdh2, hits give low values 0.993 | S. cerevisiae deletion strains, locus YLR027C, strain aat2, hits give low values 1.01 | S. cerevisiae deletion strains, locus YLR039C, strain RIC1, hits give low values 1.07 | S. cerevisiae deletion strains, locus YLR058C, strain SHM2, hits give low values 1.02 | S. cerevisiae deletion strains, locus YLR102C, strain apc9, hits give low values 0.985 | S. cerevisiae deletion strains, locus YLR113W, strain HOG1, hits give low values 1.05 | S. cerevisiae deletion strains, locus YLR221C, strain rsa3, hits give low values 0.976 | S. cerevisiae deletion strains, locus YLR258W, strain gsy2, hits give low values 0.984 | S. cerevisiae deletion strains, locus YLR262C, strain YPT6 (second series), hits give low values 0.995 | S. cerevisiae deletion strains, locus YLR262C, strain YPT6, hits give low values 1.08 | S. cerevisiae deletion strains, locus YLR268W, strain sec22, hits give low values 1.02 | S. cerevisiae deletion strains, locus YLR320W, strain mms22, hits give low values 0.968 | S. cerevisiae deletion strains, locus YLR330W, strain CHS5, hits give low values 1.02 | S. cerevisiae deletion strains, locus YLR342W, strain FKS1 (second series), hits give low values 1.03 | S. cerevisiae deletion strains, locus YLR342W, strain FKS1, hits give low values 1.03 | S. cerevisiae deletion strains, locus YLR357W, strain rsc2, hits give low values 1 | S. cerevisiae deletion strains, locus YLR370C, strain arc18, hits give low values 0.997 | S. cerevisiae deletion strains, locus YLR371W, strain rom2, hits give low values 0.985 | S. cerevisiae deletion strains, locus YLR384C, strain iki3, hits give low values 1.01 | S. cerevisiae deletion strains, locus YLR418C, strain cdc73, hits give low values 0.979 | S. cerevisiae deletion strains, locus YML016C, strain PPZ1, hits give low values 1.02 | S. cerevisiae deletion strains, locus YML032C, strain rad52, hits give low values 0.987 | S. cerevisiae deletion strains, locus YML120C, strain ndi1, hits give low values 0.999 | S. cerevisiae deletion strains, locus YML124C, strain tub3, hits give low values 0.983 | S. cerevisiae deletion strains, locus YMR058W, strain fet3, hits give low values 1.02 | S. cerevisiae deletion strains, locus YMR078C, strain ctf18, hits give low values 0.99 | S. cerevisiae deletion strains, locus YMR125W, strain sto1, hits give low values 0.97 | S. cerevisiae deletion strains, locus YMR129W, hits give low values 0.999 | S. cerevisiae deletion strains, locus YMR205C, strain PFK2, hits give low values 1.01 | S. cerevisiae deletion strains, locus YMR223W, strain ubp8, hits give low values 1 | S. cerevisiae deletion strains, locus YMR231W, strain pep5, hits give low values 1.01 | S. cerevisiae deletion strains, locus YMR263W, strain SAP30, hits give low values 1.01 | S. cerevisiae deletion strains, locus YMR307W, strain GAS1, hits give low values 1.1 | S. cerevisiae deletion strains, locus YNL067W, strain RPL9B, hits give low values 1 | S. cerevisiae deletion strains, locus YNL071W, strain lat1, hits give low values 0.991 | S. cerevisiae deletion strains, locus YNL128W, strain TEP1, hits give low values 1.01 | S. cerevisiae deletion strains, locus YNL153C, strain GIM3, hits give low values 1.01 | S. cerevisiae deletion strains, locus YNL175C, strain NOP13, hits give low values 0.977 | S. cerevisiae deletion strains, locus YNL183C, strain NPR1, hits give low values 0.993 | S. cerevisiae deletion strains, locus YNL197C, strain WHI3, hits give low values 1.04 | S. cerevisiae deletion strains, locus YNL209W, strain ssb2, hits give low values 0.997 | S. cerevisiae deletion strains, locus YNL224C, strain SQS1, hits give low values 0.993 | S. cerevisiae deletion strains, locus YNL233W, strain BNI4, hits give low values 1.01 | S. cerevisiae deletion strains, locus YNL248C, strain rpa49, hits give low values 0.961 | S. cerevisiae deletion strains, locus YNL250W, strain rad50, hits give low values 0.986 | S. cerevisiae deletion strains, locus YNL271C, strain bni1, hits give low values 0.987 | S. cerevisiae deletion strains, locus YNL298W, strain CLA4, hits give low values 0.984 | S. cerevisiae deletion strains, locus YNL307C, strain MCK1, hits give low values 0.977 | S. cerevisiae deletion strains, locus YNL322C, strain KRE1 (second series), hits give low values 0.985 | S. cerevisiae deletion strains, locus YNR049C, strain mso1, hits give low values 1.01 | S. cerevisiae deletion strains, locus YNR052C, strain pop2, hits give low values 0.979 | S. cerevisiae deletion strains, locus YOL012C, strain htz1 1.49 | S. cerevisiae deletion strains, locus YOL147C, strain pex11, hits give low values 0.984 | S. cerevisiae deletion strains, locus YOR001W, strain rrp6, hits give low values 0.99 | S. cerevisiae deletion strains, locus YOR061W, strain CKA2, hits give low values 1.02 | S. cerevisiae deletion strains, locus YOR069W, strain VPS5, hits give low values 1.01 | S. cerevisiae deletion strains, locus YOR070C, strain gyp1, hits give low values 0.98 | S. cerevisiae deletion strains, locus YOR080W, strain dia2, hits give low values 0.997 | S. cerevisiae deletion strains, locus YOR083W, strain WHI5 (second series), hits give low values 1.04 | S. cerevisiae deletion strains, locus YOR083W, strain WHI5, hits give low values 0.988 | S. cerevisiae deletion strains, locus YOR106W, strain vam3, hits give low values 1.02 | S. cerevisiae deletion strains, locus YOR136W, strain idh2, hits give low values 0.974 | S. cerevisiae deletion strains, locus YOR144C, strain elg1, hits give low values 0.992 | S. cerevisiae deletion strains, locus YOR184W, strain ser1, hits give low values 0.984 | S. cerevisiae deletion strains, locus YOR231W, strain MKK1, hits give low values 1.08 | S. cerevisiae deletion strains, locus YOR265W, strain rbl2, hits give low values 1 | S. cerevisiae deletion strains, locus YOR270C, strain vph1, hits give low values 0.976 | S. cerevisiae deletion strains, locus YOR290C, strain snf2, hits give low values 0.957 | S. cerevisiae deletion strains, locus YOR316C, strain cot1, hits give low values 0.986 | S. cerevisiae deletion strains, locus YPL051W, strain arl3, hits give low values 0.999 | S. cerevisiae deletion strains, locus YPL055C, strain LGE1, hits give low values 1.02 | S. cerevisiae deletion strains, locus YPL078C, strain atp4, hits give low values 1.02 | S. cerevisiae deletion strains, locus YPL106C, strain sse1, hits give low values 0.968 | S. cerevisiae deletion strains, locus YPL240C, strain hsp82, hits give low values 0.992 | S. cerevisiae deletion strains, locus YPL241C, strain CIN2, hits give low values 1.01 and 0.983 | S. cerevisiae deletion strains, locus YPL256C, strain CLN2, hits give low values 1.08 | S. cerevisiae deletion strains, locus YPR119W, strain clb2, hits give low values 0.993 | S. cerevisiae deletion strains, locus YPR141C, strain kar3, hits give low values 0.996 | S. cerevisiae deletion strains, locus YPR163C, strain tif3, hits give low values 0.99 | S. cerevisiae deletion strains, locus YPR167C, strain met16, hits give low values 0.991 | S. cerevisiae deletion strains, strain wtn01, hits give low values 0.992 | S. cerevisiae strains, strain wild type, hits give low values 1.03
